# Results: ChEMBL document CHEMBL4513216, “Probing the Open Global Health Chemical Diversity Library for Multistage-Active Starting Points for Next-Generation Antimalarials” (ACS Infect Dis, 2020)
# The campaign covered roughly 69,000 compounds. About 8,600 (12%) showed an effect of 50% or more. Only a selection was taken, and strong results are over-represented in it overall.
# Tested on: Plasmodium berghei
# Experiment: Screen against P. berghei liver stage (PbLuc), transformed with Luciferase, at 10uM
# Assay type: functional, HepG2
# Conditions: tested at 10 uM
row,Compound,INHIBITION [%]
1,c1ccc(-c2cc(CN3CCCCCC3c3ccco3)on2)nc1 (stereo not drawn),-15
2,CSCC[C@H](NC(=O)CCn1ccc2c(Br)cccc21)C(=O)O,-2.13
3,CN1CCN(C(=O)c2n[nH]c3c2CN(Cc2nccs2)CC3)CC1,-105
4,Cc1cnn(C2CN(CC(O)COCc3ccc4c(c3)OCO4)C2)c1 (stereo not drawn),32.3
5,O=C(O)Cn1ccc(=O)c2ccc(Cl)cc21,11.1
6,Cc1ccc(OCc2occc2C(=O)N2C[C@@H]3C(CN(C)C)[C@@H]3C2)cc1 (stereo partly drawn),32.2
7,O=C(NCCCn1cccn1)C1(c2ccccc2)CCOCC1,16.8
8,CN(C)S(=O)(=O)N1CCN(C(=O)c2cc(-c3ccccc3)[nH]n2)CC1,18.5
9,CCc1ccc(O)c(C(=O)N2CCCN(CC(=O)N(CC)CC)CC2)c1,-1.57
10,CCOC(=O)c1cnn(-c2cc(Oc3ccccc3C)ncn2)c1N,-35.9
11,CCc1nnc(C2Cc3ccccc3CN2Cc2cc(C)on2)o1 (stereo not drawn),68.1
12,COc1cc(C)sc1C(=O)N1CCCC(n2nc(C)nc2C)C1 (stereo not drawn),48.2
13,Cc1cc2c(cc1CN1CCCCC1CCn1ccnc1C)OCO2 (stereo not drawn),13.7
14,Cc1occc1C(=O)N1CCC2(CC1)CC(OCc1ccccn1)CO2 (stereo not drawn),31.1
15,Cn1cccc1C(=O)N1C[C@H]2CN(Cc3cccs3)C[C@H]2C1,14.9
16,Cc1cccc(C)c1NC(=O)CN(C)C(C)c1nc(C(C)(C)C)no1 (stereo not drawn),34.6
17,Cc1cc(C(=O)NCc2cccnc2N2CCCC(O)C2)c(C)o1 (stereo not drawn),55
18,CCOC1CC2(CCN(Cc3nccn3C)CC2)C1,-11.6
19,CC1=NN(CC(=O)N2CC[C@@H]3[C@@H](CCC(=O)N3CC(C)C)C2)CC1,56.7
20,CC(=O)Nc1ccc(CNc2cccc(OCCF)c2)cc1,25.2
21,O=C1CCC2(CCN(Cc3ccc(F)cc3)CC2)N1CCN1CCCC1,-22.1
22,CCn1cc(CN(C)S(=O)(=O)c2ccc(C(C)C)cc2)cn1,26.7
23,COc1ccccc1CNC(C)c1ccc2[nH]c(=O)[nH]c2c1 (stereo not drawn),7.12

row,Compound,INHIBITION [%]
1,CCN1CCN(C(=O)C2CC(=O)N(c3cnn(C(C)C)c3)C2)CC1 (stereo not drawn),23.1
2,CN1CC2(CCCN(c3cc(N4CCCCC4)ncn3)C2)OC1=O (stereo not drawn),60.1
3,CC(=O)N1CCCC1c1cccc(Cc2ccccc2Cl)n1 (stereo not drawn),38.2
4,CCCc1n[nH]c(C2CN(Cc3nnc(C4CC4)n3C)CCO2)n1 (stereo not drawn),50.1
5,CN(C)C(=O)CN1CCC2(CCN(C(=O)N3CCCC3)CC2)C1=O,54.3
6,Cc1cnc(CNC(=O)[C@@]23CCO[C@@H]2CCNC3)cn1,49.4
7,CS(=O)(=O)N1C[C@@H]2C[C@H](C(=O)N3CCOCC3)[C@H](C1)O2,0.112
8,O=C(Nc1nnc(C(F)F)s1)N[C@H](CCO)c1ccccc1,20.9
9,O=C(O)c1sccc1Oc1ccc(NC(=O)C2CC2)cc1,22.6
10,COc1ccc(CN(C)C(=O)CCC(=O)c2cccs2)c(OC)c1OC,50.1
11,CCc1ncnc2c1CCN(Cc1ccccn1)CC2,-9.48
12,Cc1ccc(NC2CCN(C(=O)COCC(F)(F)F)CC2)nn1,53
13,O=C(NCc1ccccc1Cn1cncn1)C1CC1,49.8
14,COCC(=O)N1CCCC2(CCN(Cc3cccc(C)n3)C2=O)C1 (stereo not drawn),43.9
15,CCc1nc(CN2CCCC(N(C)Cc3cnc(C)cn3)C2)no1 (stereo not drawn),24.3
16,COCC1CN(C(=O)COc2ccc(C)cc2)Cc2cn(C)nc21 (stereo not drawn),5.96
17,CCCc1nc(C)c(CNc2nc(C)nc3oc(C)nc23)s1,48.9
18,O=C(NCc1cccs1)C1CNCC12CCOCC2 (stereo not drawn),-30.1
19,Cn1cc(C(=O)N2CCCC(Cc3cnccn3)C2)cn1 (stereo not drawn),-12.2
20,CN(C)C[C@@H]1CCC[C@@H]2CN(c3cccnc3)C[C@@H]21,-11
21,COc1cccc2c1OCC(Cc1cc(C(N)=O)ccn1)C2 (stereo not drawn),38
22,O=C(NC1CCC1)[C@@H]1CCO[C@@H]2CCN(C3CCCC3)C[C@H]21,-25.2
23,Cc1nc(-c2ccsc2)ccc1C(=O)NCCC1CCCO1 (stereo not drawn),52.7

row,Compound,INHIBITION [%]
1,Fc1ccc(Nc2ccc(C3CCN(Cc4ncc[nH]4)CC3)nc2)nc1,56.9
2,O=C(c1ccco1)N1C[C@H]2CCCN(Cc3nccs3)[C@H]2C1,1.71
3,COCC1CCN(S(=O)(=O)c2ccc(C(=O)NCC(F)F)cc2)C1 (stereo not drawn),10.6
4,CC(C)CCC(=O)NC(C)c1nnc2n1CCCCC2 (stereo not drawn),53.8
5,CCc1c(C(=O)N2CC(C)OC(C)(C)C2)cnn1-c1ccccn1 (stereo not drawn),2.97
6,Cc1nn(C)c2c(=O)n(Cc3ccccc3)nnc12,28.89
7,CNC(=O)NC(=O)C(NCc1ccccc1)c1ccccc1 (stereo not drawn),24.8
8,COc1nn(C)c2c1CCCN(C(=O)c1ccc[nH]1)C2,-15.7
9,COc1ccc(F)c(CN2CCCC3(CCN(C4CCOCC4)C3)C2)c1 (stereo not drawn),77.8
10,CC(C)N(CCNc1nc(C2CCCC2)nc2c1cnn2C)C(C)C,81.1
11,Cc1ccnc(NC(=O)C2CCN(CCCc3cn[nH]c3)CC2)c1,54.5
12,CC(C)NC(=O)N1CCC2(CCC(=O)N2CCN2CCCC2)CC1,5.04
13,CC(C)(C)C(=O)N1CCCC1c1cc(CO)[nH]n1 (stereo not drawn),3.585
14,CCn1c(C)nnc1CN(C)C1CCN(Cc2cnc(C)cn2)C1 (stereo not drawn),-7.48
15,OCCn1nccc1C1CCN(CCOc2ccccc2F)CC1,27.8
16,CN(C)C(=O)C1CN(Cc2ccccc2)CCN(S(C)(=O)=O)C1 (stereo not drawn),32.4
17,O=C(NS(=O)(=O)c1cccnc1)C1CC(c2ccccc2)=NO1 (stereo not drawn),28.7
18,O=C1NCCCCC1NC(=O)N1CCCc2ccccc21 (stereo not drawn),34.2
19,COc1cc(C(=O)N(Cc2cnn(C)c2)C(C)C)ccc1OC(C)C,27.8
20,Cc1nc(C(=O)N2CC[C@@]3(C[C@H](NS(C)(=O)=O)CCO3)C2)cs1,11.3
21,O=C1NCc2ccccc2CC12CCN(Cc1c(F)cccc1Cl)C2 (stereo not drawn),-9.73
22,COc1ccccc1CNC(=O)CN(C)C(C)c1ccon1 (stereo not drawn),-13.6
23,O=C([C@@H]1CCO[C@@H]2CCN(CC3CC3)C[C@H]21)N1CCCC1,57.5

row,Compound,INHIBITION [%]
1,Cc1nc(C2CCNCC2)cc(N2CCOc3ccccc3C2)n1,-55.1
2,Cn1cc(CN2C[C@@H](NC(=O)c3cscn3)[C@H]3OCCC[C@H]32)cn1,-4.88
3,Cc1noc(C)c1-c1cc(C2CCNCC2)ccn1,20.8
4,O=C(c1ccco1)N1CCCC(c2cc(C(F)(F)F)[nH]n2)C1 (stereo not drawn),36.1
5,CCc1ncc(CN2CCCC3(CCC(=O)N(CCC(C)C)C3)C2)cn1 (stereo not drawn),0.818
6,O=C(NCc1cccnc1N1CCCCC1)c1ccc2c(c1)OCO2,-1.85
7,CN(Cc1cc(C(C)(C)C)n[nH]1)C(=O)c1cn2ccsc2n1,-11.5
8,Cc1n[nH]c2c1C(c1ccc(Br)cc1)SCC(=O)N2 (stereo not drawn),61.8
9,CCN(C)Cc1cccc(CNC(=O)CSCc2ccccn2)c1,20.8
10,CCn1cc(CN(C)S(=O)(=O)c2ccc(Cl)cc2)cn1,-64.7
11,CC(NC(=O)Cn1cccn1)c1ccc2c(c1)OCCO2 (stereo not drawn),41.5
12,CS(=O)(=O)c1cccc(OCC(=O)N2CCCC2c2ccc[nH]2)c1 (stereo not drawn),61.6
13,Cc1cc(N2CCCN(c3ccnc(C)c3)CC2)ccn1,11.9
14,O=C([C@@H]1COC[C@H]2CN(C3CCCCC3)C[C@H]21)N1CCOCC1,7.7
15,O=C1OCCN1CCNC(=O)C1(N2CCCCC2)Cc2ccccc2C1,6.54
16,O=C1CCCc2[nH]c(=O)c(C(=O)N(Cc3ccsc3)C3CC3)cc21,26.43
17,CC(C)[C@H](NC(=O)N1CCC(Cc2ccccc2)CC1)C(=O)O,31.3
18,CCC(C)c1ccc(NC(=O)C2CCN(C(=O)COC)CC2)cc1 (stereo not drawn),16.6
19,Cc1noc(C)c1CN1CCC2(CC1)NC(=O)CC2c1ccccc1 (stereo not drawn),65.7
20,CN1CCCC(c2nc3c([nH]2)CC(C)(C)CNC3=O)C1 (stereo not drawn),-67.3
21,C[C@H](NC(=O)N1CCC(Cc2ccccc2)CC1)C(=O)O,27.5
22,CCCc1nc(N(C)Cc2cnc(NC)nc2)c2cnn(C)c2n1,58.7
23,Cc1sc(CNS(N)(=O)=O)nc1-c1ccc(Cl)cc1,-20.6

row,Compound,INHIBITION [%]
1,CC(=O)N1N=C(c2cccs2)OC1C(=O)Nc1ccccc1 (stereo not drawn),-4.32
2,c1ccc(Cn2cc3c(n2)C(CNCC2CCOCC2)OCC3)nc1 (stereo not drawn),-7.7
3,CCc1nc2c(NCC3COc4c(cccc4OC)C3)ncnc2o1 (stereo not drawn),55.4
4,CCOCCCNC(=O)NC(C)c1ccc(-n2cncn2)cc1 (stereo not drawn),-31.4
5,CN1CC2(CCN(C(=O)c3ccc4c(=O)n(C)cnc4c3)CC2)CC1=O,32.5
6,CN1C[C@H]2CC[C@@H](CC1=O)N2C(=O)c1cc2ccccc2[nH]c1=O,-7.53
7,CN1CCN(C2CCN(CCOc3ccc(C#N)cc3)CC2)C1=O,41.5
8,CSCCC(=O)N[C@H]1CC[C@H](Nc2nccc(-c3ccncc3)n2)C1,0.923
9,Cc1cc(CN2CCN(CC(O)c3ccc(C)c(C)c3)CC2)no1 (stereo not drawn),62.6
10,O=c1[nH][nH]cc1-c1ccnc(NCCc2ccc(F)cc2)n1,20.4
11,Cn1cc(CC2CC(=O)N(Cc3ccc(OC(F)F)cc3)C2=O)cn1 (stereo not drawn),16.6
12,CCN(CC)CCn1cc(NC2CCN(C(C)(C)C)CC2)cn1,-13.1
13,O=C(N1CCOCC(O)C1)C1(c2ccc(Cl)cc2)CCC1 (stereo not drawn),0.0996
14,O[C@H]1CN(Cc2cc3ccccc3o2)CC[C@@]12CCCO2,15.9
15,CCC1CCCCN1C(=O)Cn1cnc(C#N)n1 (stereo not drawn),47.9
16,OCCC1CN(c2ncnc3[nH]cnc23)CCN1Cc1ccccc1 (stereo not drawn),62.4
17,O=C(NC1CCCC1)c1cc(C2CCCNC2)n[nH]1 (stereo not drawn),9.98
18,CC(C)n1nc(CN2CCOCC2)c2c1CN(C(=O)c1ccno1)C2,62.3
19,CC1CCN(C(=O)[C@H]2C[C@@H]3CCN(CC4CCOCC4)C[C@H]3O2)CC1,-7.24
20,CS(=O)(=O)N1CCCC(Cc2cncc(-c3ccccc3C(=O)O)n2)C1 (stereo not drawn),-1.85
21,Cc1cc(C)n(CCC(=O)N2CCCCC2c2nccs2)n1 (stereo not drawn),36.3
